Shown are actives, neighbours in structure and some others; about 21% of the full set was active somewhere.
DT40 TDP1 no CPT: qHTS for Inhibitors of human tyrosyl-DNA phosphodiesterase 1 (TDP1): qHTS in cells in absence of CPT. DT40 Tdp1-/- hTDP1 cells, no CPT, ATP luminescence, 48 h. Potency, µM (highest dose often 46.2 µM), most hits filed as inhibitors. hit rate 15% among 420,000. AID 686978, 2013; further: nearly all actives have a fitted effect of over 55% in size
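Stably hTDP1-transfected Tdp1-null chicken DT40 cells were treated with library compounds minus camptothecin and grown for at least 48 hr at 37 °C, after which cellular ATP was quantified by luminescence.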
ELG1 DNA repair: blocks ELG1-dependent DNA repair in HEK293T cells; HEK293T ELG1-luciferase reporter, luminescence, 16 h; DNA damage induced by 5-fluorouridine; Potency, µM (doses to about 46.1 µM), usual class: inhibitors; hit rate 2.3% among 330,000; further: nearly all actives have a fitted effect of over 55% in size
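Cells (2,000 per well) received 5-fluorouridine plus test compound or DMSO and were incubated 16 hr at 37 °C, 5% CO2. Luciferase activity was read by luminescence 30 min after ONE-Glo addition; signal suppression marked inhibition of damage-induced ELG1 function.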
Gal4-VP16 FLuc: counter-screen for ROR gamma inhibitors: Gal4-VP16 reporter | Drosophila S2 Gal4-VP16 UAS-luciferase, luminescence, 20 h | Potency, µM (top dose mostly 53.6 µM), hits mostly inhibitors | hit rate 3.5% among 310,000;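 further: Gal4-VP16 expression switched on by copper sulfate through the metallothionein promoter; nearly all actives have a fitted effect of over 50% in size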
TDP1 cell CPT: growth inhibition of DT40 Tdp1-/-;hTDP1 cells with camptothecin (screen for TDP1 inhibitors). Potency, µM (titrated, usually from 46.2 µM), actives largely listed as inhibitors. AID 686979. chicken DT40 Tdp1-/-;hTDP1 cells + 20 nM CPT, ATP luminescence, 48 h. hit rate 12% among 420,000; further: nearly all actives have a fitted effect of over 55% in size
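Cell growth measured by CellTiter-Glo luminescence after a minimum 48 h, 37 C compound exposure with 20 nM CPT in Tdp1-knockout DT40 cells stably expressing hTDP1, seeded 400/well; qHTS titration format.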
IL1B secr inh: inflammasome signaling inhibition, IL-1 beta readout. hit rate 4.7% among 360,000. THP-1 LPS/ATP IL-1B secretion, AlphaLISA, 16 h; active compounds read low. activity change, % at 57.5 µM; in the data active means activity change below about -50%; inconclusive means mostly about -30% to -49%
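Secreted IL-1B measured by AlphaLISA bead assay after 16 h compound exposure of THP-1 cells; compounds (final up to 57.5 uM) added 1 h before LPS (250 ng/mL) and ATP (1.25 mM) stimulation; lower signal means less secretion.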
RORg inh: blocks mouse ROR gamma transcriptional activity; P51450; Drosophila S2 Gal4-RORgamma UAS-luciferase reporter, 20 h; Potency, µM (titrated, usually from 53.6 µM), hits mostly inhibitors; hit rate 5.4% among 310,000; further: nearly all actives have a fitted effect of over 60% in size
Target sequence (P51450 whole entry, looked up, the tested form may be a part): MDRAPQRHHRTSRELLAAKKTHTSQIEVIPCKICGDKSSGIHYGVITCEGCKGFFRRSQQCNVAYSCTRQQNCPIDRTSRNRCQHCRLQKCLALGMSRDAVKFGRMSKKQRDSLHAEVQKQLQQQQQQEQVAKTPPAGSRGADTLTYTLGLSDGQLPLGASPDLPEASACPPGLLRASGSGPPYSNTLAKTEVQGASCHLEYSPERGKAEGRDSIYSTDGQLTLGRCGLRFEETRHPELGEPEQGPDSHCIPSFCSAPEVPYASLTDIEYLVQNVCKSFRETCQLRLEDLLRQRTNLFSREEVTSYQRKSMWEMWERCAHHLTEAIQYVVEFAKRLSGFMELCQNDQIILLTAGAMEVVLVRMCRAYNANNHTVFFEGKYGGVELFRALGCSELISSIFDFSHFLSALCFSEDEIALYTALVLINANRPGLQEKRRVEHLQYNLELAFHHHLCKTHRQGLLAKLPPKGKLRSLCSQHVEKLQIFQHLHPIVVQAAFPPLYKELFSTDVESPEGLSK
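Schneider cells (Drosophila), stable Gal4 DBD–ROR gamma + UAS-luc; 1 hr cmpd preincubation; Cu2+ induction 700 uM final; 20 hr ambient; luminescence.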
Hits are given with their value; . = inactive; ? = inconclusive; / = no result shown; [ ] = dose if it differs, or a comment. Unless noted, the call rests on the fitted dose curve; in most records, active means well fitted curve in the direction sought with a large enough effect; inconclusive means small, poorly fitted or top-dose-only effect, or another doubt; inactive means no such curve, though single readings can be large; an effect the other way counts as inactive or inconclusive.

SMILES	DT40 TDP1 no CPT	ELG1 DNA repair	Gal4-VP16 FLuc	TDP1 cell CPT	IL1B secr inh	RORg inh
NC(=O)C1CCN(C(=O)NC(=O)c2ccccc2)CC1	.	.	/	.	.	/
O=S(=O)(c1ccccc1)[C@@]1(c2ccccc2)C[C@@H]2ON=C(c3cccc(Br)c3)[C@@H]2C1	3.66µM	.	/	4.61µM	.	/
COC(=O)C1=C(Cn2cnc3ccccc32)NC(=O)NC1c1cc(C)ccc1C (stereo unspecified)	?	?	.	?	.	.
CCOC(=O)c1ccc(NC(=O)C2C3CCCCC32)cc1 (stereo unspecified)	?	?	.	.	-63.8	?
COc1ccc(NC2=Nc3cccc4cccc2c34)cc1	26µM	?	?	?	.	13µM
O=C(C[C@H]1C/C=C\C[C@@H](Cc2ccc(F)cc2)C(=O)O[C@@H](c2ccccc2)CNC1=O)NCCO	?	.	/	.	.	/
Cc1cccn2c(=O)c3cc(C(=O)NCc4ccccc4)c(=N)n(CCOCCO)c3nc12	25.9µM	/	/	11.6µM	/	/
Cc1cnc(CNc2ncnc3ccc(-c4ccoc4)cc23)cn1	.	/	.	?	/	.
Cc1ccccc1-c1noc(-c2ccc(N3CCCC3)c([N+](=O)[O-])c2)n1	.	/	/	.	/	/
COc1ccc(CCNC(=O)C2CC3Cn4c(nc5ccccc54)C3N2C)cc1 (stereo unspecified)	.	.	.	.	.	.
Cc1cc(NC2=CC(=O)C(=O)c3ccccc32)no1	12µM	/	/	6.5µM	-101	/
COc1ccc(NC(=O)c2ccc3ncsc3c2)c2ccccc12	.	.	.	.	.	.
Cc1ccc(NC(=O)C(Cc2ccccc2)NS(=O)(=O)c2cccs2)cc1Cl (stereo unspecified)	.	/	/	.	/	/
O=C(NCc1ccccc1F)C1CCCN(C(=O)N2CCOc3ccccc32)C1 (stereo unspecified)	?	/	/	.	/	/
O=C(Nc1ccccc1C(=O)N1CCCCCC1)c1cccc([N+](=O)[O-])c1	.	.	.	.	.	.
Cc1cc(Cl)c(S(=O)(=O)Nc2ccc3c(c2)OCCO3)cc1OCC(=O)NC1CCCCC1	?	.	.	?	-52.9	.
O=C(NC1CCN(Cc2ccccc2)CC1)c1cccc(OC(F)F)c1	.	.	.	.	?	.
CC(=O)c1ccc(N2CCN(C(=O)c3ccc4ccccc4n3)CC2)cc1	.	.	.	.	.	.
Cc1ccccc1NC(=O)/C(=C/c1ccccc1)c1ccccc1	11.6µM	.	.	20.6µM	.	?
Cc1ccc(-n2c(-c3ccccc3)cc(=O)nc2C)cc1	.	.	.	.	.	.
C=C(C)c1cccc(C(C)(C)NC(=O)N(Cc2ccccc2)Cc2ccco2)c1	21µM	.	.	16µM	.	.
CCOC(=O)C1CCN(C(=O)COC(=O)C2CCN(S(=O)(=O)c3ccc(C)c(C)c3)CC2)CC1	.	.	/	.	.	/
C=CCOc1ccccc1OC[C@H](O)CNC(C)C	/	/	.	/	/	.[2.98 µM]
CCCS(=O)(=O)NC(=O)C1(C)CCCN(C(=O)c2nc3ccccc3s2)C1 (stereo unspecified)	.	/	/	.	.	/
CC(C)NC(=O)c1cc2cc(Br)ccc2oc1=O	23µM	?	.	?	.	.
SMILES	DT40 TDP1 no CPT	ELG1 DNA repair	Gal4-VP16 FLuc	TDP1 cell CPT	IL1B secr inh	RORg inh
CCOc1ccc(N2CC(C(=O)Nc3ccc(S(=O)(=O)N4CCOCC4)cc3)CC2=O)cc1 (stereo unspecified)	.	.	.	.	.	.
COc1ccc(C(=O)NC(C)c2ccccc2)cc1Br (stereo unspecified)	.	.	.	.	.	.
Nc1ccn([C@@H]2O[C@H](CNS(=O)(=O)c3cc4ccccc4s3)[C@@H](O)[C@H]2O)c(=O)n1	.	/	/	.	.	/
CCCCNC(=O)C1c2ccccc2OCC(=O)N1Cc1ccccc1 (stereo unspecified)	?	/	/	?	.	/
CCc1ccccc1NC(=O)Nc1ccc2c(c1)OCO2	.	?	.	.	.	.
COc1ccc(N2CCN(C(CNC(=O)C(=O)NCCc3c[nH]c4ccccc34)c3ccco3)CC2)cc1 (stereo unspecified)	?	?	.	.	-52	.
COc1ccc(S(=O)(=O)Nc2cc3c4c(c2)CC(=O)N4CCC3)cc1C	?	.	/	?	.	/
Fc1ccc(NCc2ccccc2-c2nnc(-c3ccccc3Cl)o2)cc1	?	/	/	.	/	/
O=C(O)c1ccc(N/N=C/c2c[nH]c3ccccc23)cc1	.	?	0.32µM	.	.	0.035µM
Cc1cc(C)n(CC(C)NC(=O)c2cc(COc3ccc(F)c(F)c3)on2)n1 (stereo unspecified)	16µM	?	.	?	.	?
Cc1sc(N=Nc2ccc(N(C)C)cc2)[n+]([O-])c1C	?	/	/	?	.	/
CN1CCc2c(sc(NC(=O)Cc3ccccc3)c2C(N)=O)C1	.	.	.	.	.	.
Cc1nn(-c2ccc(N3CCCCC3)nn2)c(C)c1CCC(=O)NCc1ccc(OC(C)C)cc1	16µM	/	/	16µM	/	/
O=C(N=Nc1c(O)[nH]c2ccc(Br)cc12)c1ccccc1-n1cccc1	2.59µM	?	.	4.61µM	.	.
COc1ccc(-c2nn(-c3ccccc3)cc2/C=N/Nc2cccc(C(=O)O)c2)cc1	.	?	.	.	.	?
CCCN1C(=O)/C(=C/c2ccc(N3CCCC3)c(C)c2)NC1=S	20.6µM	10.3µM	.	16.4µM	.	.
Cc1ccc(C)c(N2CCN(C(=O)C3CCN(S(=O)(=O)c4ccc5[nH]c(=O)oc5c4)CC3)CC2)c1	26µM	/	/	23µM	/	/
O=C(O)/C(=C/c1ccc(Cl)c([N+](=O)[O-])c1)c1ccc(S(=O)(=O)N2CCCCC2)s1	.	/	/	.	.	/
COc1ccc(-c2nc(Cn3c(SCc4ccc(C)cc4)nc4ccncc43)c(C)o2)cc1OC	?	13µM	?	?	.	.
OC(c1ccc2c(c1)OCO2)c1ncc(-c2cccc(C(F)(F)F)c2)[nH]1 (stereo unspecified)	8.2µM	/	/	.	?	/
COc1ccccc1CNC(=O)CN(C)Cc1ccc(SC)cc1	23.1µM	.	.	16.4µM	.	.
COc1ccc(C(=O)N(C)CCCC2CCCC2)cc1OC1CCN(C(C)=O)CC1	16µM	.	.	?	.	.
Cc1cc(NCc2ccc(F)cc2Cl)n2nnnc2n1	?	.	.	.	.	.
COc1cc(O)ccc1/C=N/NC(=O)c1ccc([N+](=O)[O-])cc1	?	.	?	.	.	?
CC(C)CCNC(=O)C(=O)Nc1c2c(nn1-c1ccc(Cl)cc1)CSC2	11.6µM	/	/	25.9µM	/	/

From PubChem BioAssay
